# Data published in PubChem BioAssay AID1851 (National Center for Advancing Translational Sciences (NCATS), 2009).
# Where “and” joins values, the source holds several entries; their conditions need not be identical. Identical values can stand only once. About 4,000 (25%) of roughly 16,000 compounds were called active. Roughly 26% stayed inconclusive and do not appear here. Only a sample is shown. Unmarked numbers belong to inactive results. Calls follow the shape of the dose curve; as a rule, active = well fitted curve in the direction sought with a large enough effect; inconclusive = small, poorly fitted or top-dose-only effect, or effect the other way; inactive = no such curve, though single readings can be large or run the other way.
# Target: Cytochrome P450 2C9 (Homo sapiens) (UniProt P11712)
# Sequence (P11712 whole entry, looked up): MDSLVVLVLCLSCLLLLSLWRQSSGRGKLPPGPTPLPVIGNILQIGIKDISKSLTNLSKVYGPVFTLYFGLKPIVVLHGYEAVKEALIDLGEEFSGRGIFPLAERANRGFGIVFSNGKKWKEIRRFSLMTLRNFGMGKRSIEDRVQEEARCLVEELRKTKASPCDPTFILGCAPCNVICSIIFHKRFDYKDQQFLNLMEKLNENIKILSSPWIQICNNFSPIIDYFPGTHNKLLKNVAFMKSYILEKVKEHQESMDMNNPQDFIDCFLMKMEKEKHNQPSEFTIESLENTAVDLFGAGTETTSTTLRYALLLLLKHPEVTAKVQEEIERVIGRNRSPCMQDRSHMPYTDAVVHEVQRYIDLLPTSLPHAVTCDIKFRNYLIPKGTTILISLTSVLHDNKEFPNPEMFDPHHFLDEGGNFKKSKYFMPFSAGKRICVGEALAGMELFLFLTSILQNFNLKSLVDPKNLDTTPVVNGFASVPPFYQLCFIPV
# Assay: Cytochrome panel assay with activity outcomes
# Conditions: recombinant CYP, pro-luciferin dealkylation, luminescence, p450-cyp2c9; series mostly up to 57.1 µM
# % is scaled to controls: 0 for no effect and ±100 for the full control effect.
SMILES,"activity, negative = inhibition",AC50
COCCNc1ccnc(-c2ccccc2C)n1,-5% [at 2.29 µM],
O=c1c(-c2ccccc2)nc2cncnc2n1-c1ccccc1,,15.8 µM (active)
COc1cccc(Nc2ncc3nc(C)c(=O)n(C)c3n2)c1,,inactive
O=C(Oc1ccccc1)N1CCC[C@@]2(CCN(c3ncccn3)C2)C1,,10 µM (active)
COc1cccc(Cn2c(=O)c(CCc3ccccc3)nc3cnc(OC)nc32)c1,,6.31 µM (active)
Nc1ccccc1C#Cc1ccccc1,,7.94 µM (active) and 14.1 µM (active)
N#Cc1c(-c2ccccc2)nc2n(c1=O)CCS2,,inactive
CN1CCN(c2ncc3nc(-c4ccccc4)c(=O)n(CCc4ccccc4)c3n2)CC1,,3.16 µM (active)
Cc1ncc([N+](=O)[O-])n1CC(=O)NCc1ccccc1,,inactive
COC(=O)C/C=C\[C@H](C)[C@@H](OC)c1ccccc1Br,-6.68% [at 11.4 µM],
CCn1c(SCc2ccc(C)cc2)nnc1-c1nn(-c2ccccc2)ccc1=O,,inactive
CN(C)CCN1C(=O)C(O)=C(C(=O)c2cc3ccccc3o2)C1c1ccccn1 (centres undefined),,inactive
CC[C@@H]1OC(=O)[C@H](C)[C@H](O[C@@H]2C[C@](C)(OC)[C@H](O)[C@H](C)O2)[C@H](C)[C@H](O[C@@H]2O[C@@H](C)C[C@@H](N(C)C)[C@@H]2O)[C@](C)(O)C[C@H](C)C(=NOCOCCOC)[C@H](C)[C@H](O)[C@]1(C)O,-2.35% [at 25.6 µM],
Cc1c2cccc(Sc3ccccc3)c2c2c3c(cccc13)[S+](c1ccccc1)C2 (centres undefined),,2.51 µM (active)
O=C(Nc1ncc(Cc2cccc(Cl)c2)s1)c1cccs1,,11.2 µM (active)
CC(=O)C[C@H](c1ccc([N+](=O)[O-])cc1)c1c(O)c2ccccc2oc1=O,,0.631 µM (active)
COc1ccc(C(=O)N/N=C(\C)Cn2nc([N+](=O)[O-])cc2C)cc1,,inactive
C[N+](C)(C)CCOC(N)=O,,inactive
c1ccc(-n2ncc3c2ncn2cnnc32)cc1,,inactive
O=C(Nc1ccccc1)OCc1cc(-c2ccc(Cl)cc2)on1,,2.82 µM (active)
CCOC(=O)c1c(C)oc2c1cc(O)c1ccccc12,,1.12 µM (active)
O=C(CSc1nnc(COc2ccccc2)n1-c1ccccc1)c1ccccc1,,10 µM (active)
CCN(CC)C(=O)CSc1nnc(-c2ccco2)n1N,,inactive
O=C(CSC1=NCCN1)Nc1ccccc1,2.48% [at 11.4 µM],

SMILES,"activity, negative = inhibition",AC50
O=C(Nc1ccc2c(c1)nc1n2CCN(C2CCCCC2)C1)NC1CCCCC1,,14.1 µM (active)
COc1ccc(Cl)cc1C(=O)Nn1cnc2ccccc2c1=O,,inactive
Cc1cccn2c(=O)c3cc(C(=O)N4COCC4(C)C)n(C)c3nc12,,inactive
O=C(O)c1ccc(C(=O)Nc2cccc3ccccc23)c(C(=O)O)c1,-2.72% [at 11.4 µM],
COCCCNC(=O)c1ccc2c(=O)n(CC3CCCO3)c(=S)[nH]c2c1 (centres undefined),,inactive
COc1ccccc1CNc1ncncc1-c1cccc(C#N)c1,-22.7% [at 2.29 µM],
CO/N=C(\C(=O)N[C@@H]1C(=O)N2C(C(=O)O)=C(COC(N)=O)CS[C@@H]12)c1ccco1,-0.22% [at 25.6 µM],
CCOC(=O)CCN1C(=O)[C@H]2[C@H]3[C@H](O)[C@H](O)C/C(=N/OC/C=C(\C)CCC=C(C)C)[C@H]3CC[C@@H]2C1=O,3.33% [at 11.4 µM],
CC1CSc2nc3sc4c(c3c(=O)n21)CCCC4 (centres undefined),,14.1 µM (active)
C=C1C(=O)O[C@@H]2[C@H]3O[C@]3(C)CCC=C(C)CC[C@@H]12,,inactive
CC(C)NC(=O)N1CCC2(CC1)CCN(C(=O)c1cccn1C)CC2,,inactive
CCn1c(-c2ccccc2Cl)nn(CC(=O)Nc2ccc(OC)cc2)c1=S,,2.24 µM (active)
COCCn1c(=O)c(-c2cn(C)c3ccccc23)nc2cnc(N3CCNCC3)nc21,,inactive
CC(=O)OCCCN1c2ccccc2Nc2nnc(-c3ccccc3)cc21,,1.78 µM (active)
O=C(Nc1ccccc1C(=O)NCC1CCCO1)c1ccc(Cl)cc1Cl (centres undefined),,10 µM (active)
C/C(CC(=O)NCc1ccco1)=N\NC(=O)Cc1ccccc1,,inactive
O=C(Nc1ccc(Br)cc1)C1CCC(=O)N1Cc1ccccc1Cl (centres undefined),,0.447 µM (active)
O=C(CNCCO)N1CCc2ccccc21,,inactive
Cc1ccc(CN2CC34C=CC(O3)C(C(=O)NCc3ccco3)C4C2=O)cc1 (centres undefined),,inactive
O=C(c1csnn1)N1CCC2(CC1)CN(c1cccc(-c3ccccc3)c1)C2,,inactive
COc1cc(/C=N\Nc2nc3ccccc3[nH]2)cc(OC)c1OC,,15.8 µM (active)
N#Cc1cccc(-c2nc(NCc3ccccc3)c3ccccc3n2)c1,-29.7% [at 2.29 µM],
O=C(NNC(=O)c1cccnc1)Nc1cccc2ccccc12,,inactive
CCCCN(C(=S)Nc1ccccc1)C1CCS(=O)(=O)C1 (centres undefined),,inactive

SMILES,"activity, negative = inhibition",AC50
Cc1ccc(C(=O)c2c[nH]c(C(=O)NCCCN3CCOCC3)c2)cc1,,inactive
C/C(=N\N=C(c1ccccc1)c1ccccc1)c1cccs1,,0.708 µM (active)
O=C(Nc1ccc(-n2nncc2-c2ccco2)cc1)c1cc2ccccc2oc1=O,,2.24 µM (active)
C[C@@H](C1=C(CCN(C)C)Cc2ccccc21)c1ccccn1,,0.501 µM (active)
CC(C)Cn1cnc2c(SCc3ccccn3)nc(N)nc21,0.334% [at 11.4 µM],
COCC(=O)N1CCN(c2ccc([N+](=O)[O-])cc2)CC1,,inactive
CCOC(=O)C1CCN(C(=O)C2CCN(S(=O)(=O)N3CCCC3)CC2)CC1,,inactive
COC(=O)C/C=C1\c2ccccc2[C@H](OC)[C@H]1C,15.8% [at 11.4 µM],
Cc1cc(NS(=O)(=O)c2ccc(NC(=O)CN3C(=O)c4ccccc4C3=O)cc2)nc(C)n1,,inactive
COCCn1c(=O)c(-c2cccc(Cl)c2)nc2cncnc21,,inactive
CCOC(=O)C(C(=O)NCc1ccc(C)cc1)c1ncc(C(F)(F)F)cc1Cl (centres undefined),,inactive
Cc1ccc(NCCC(=O)c2ccc(Cl)cc2)cc1C,,inactive
O=C(/C=C\C=C/c1ccc2c(c1)OCO2)N1CCCCC1,-34.7% [at 25.6 µM],
NC(=O)/C(=N\O)c1ccccc1,,inactive
Cc1cc(C)c(C#N)c(Oc2ccccc2)n1,,inactive
Cc1ccc(N2C(=O)c3n[nH]c(C)c3C2c2ccccn2)cc1 (centres undefined),,inactive
CCCNC(=O)OC[C@H]1O[C@@H](CCO/N=C\[C@@H](NS(=O)(=O)c2ccc(C)cc2)[C@H](C)/C=C\CC(=O)OC)C=C[C@@H]1Oc1ccc(OC)cc1,,3.98 µM (active)
O=c1c(-c2cc(F)cc(F)c2)nc2cnc(N3CCNCC3)nc2n1C1CC1,,0.158 µM (active)
O=c1c(-c2ccccc2)nc2cnc(N3CCOCC3)nc2n1C1CC1,,10 µM (active)
Cn1ncc([N+](=O)[O-])c1C(=O)N1CCOCC1,,inactive
CN(C)CCNC(=O)C1CCCNC1=O (centres undefined),,inactive
COC(=O)C1(CC(C)C)C=C2C(=C(c3ccccc3)C(=O)C2C)CN1 (centres undefined),,10 µM (active)
Cc1ccc(S(=O)(=O)N(CC(=O)N2CCN(c3ccc(F)cc3)CC2)C2CCCCC2)cc1,,3.55 µM (active)
COCCn1c(=O)c(-c2cc(F)cc(F)c2)nc2cnc(N(C)C)nc21,,inactive

SMILES,"activity, negative = inhibition",AC50
Cc1cc(C)c2c(SCc3ccc(Cl)cc3Cl)nc(N)nc2n1,-3.34% [at 11.4 µM],
Cc1nn(-c2ccccc2)c(C)c1/C=N/NC(=O)c1cc(-c2ccc(Cl)s2)[nH]n1,,7.94 µM (active)
CC(=O)N1CCC[C@@]2(CCN(c3ccncc3)C2)C1,,inactive
CCCCSc1nc(C)cc(NC(=S)Nc2ccc(OC)cc2)n1,,inactive
O=C(c1cnccn1)N1CCC2(CCCN(c3ncccn3)C2)CC1,,inactive
CCCC(=O)Nc1cc(-c2cn3cccnc3n2)ccc1OC,,inactive
Cn1c(=O)n(C)c2cc([N+](=O)[O-])c(N3CCN(C(=O)c4ccccc4Cl)CC3)cc21,,inactive
O=C(O)/C=C\C(=O)Nc1ccccn1,25.1% [at 11.4 µM],
Cc1noc(C)c1C(=O)N1CCC[C@@]2(CCN(Cc3ccccc3)C2)C1,,inactive
O=C(N/N=C/c1ccc(F)cc1)c1ccc(Br)cc1,,inactive
CC1CCN(CC[C@@H]2CCCN2S(=O)(=O)c2cccc(O)c2)CC1,,inactive
CCNC(=O)C/C(C)=N/NC(=O)C12CC3CC(CC(C3)C1)C2,,inactive
CN1CCN(c2ncc3ncc(=O)n(Cc4cccs4)c3n2)CC1,,inactive
CN(C)CCCO[C@H]1[C@@H]2OC(C)(C)O[C@@H]2O[C@@H]1[C@H](O)CO,,inactive
COc1ccc(C(=O)N2CC3(CC(c4ccc(Cl)cc4)=NO3)C[C@H]2C(=O)NCC(N)=O)cc1 (some centres undefined),,inactive
Cc1cc(C)c2nc(-c3ccccn3)cc(C(=O)Nc3ccc(S(=O)(=O)Nc4cc(C)on4)cc3)c2c1,,7.08 µM (active)
c1ccc2c[n+](Cc3ccnc4ccccc34)ccc2c1,-6.16% [at 11.4 µM],
COc1ccccc1CN1CC[C@@]2(CCCN(S(C)(=O)=O)C2)C1,,inactive
COc1ncc2ncc(=O)n(Cc3cccs3)c2n1,,inactive
Cn1cccc1C(=O)N1CCC2(CC1)CCN(C(c1ccccc1)c1ccccc1)CC2,,inactive
CCCc1[nH]nc2c1C(c1ccncc1)C(C#N)=C(N)O2 (centres undefined),,2.51 µM (active)
Cc1cc(Cl)ccc1OCC(=O)NCc1ccncc1,,0.794 µM (active)
